An excerpt weighted towards active compounds, which were near 8.1% of everything screened.
NOMO-1 viab: NOMO-1 AML cell viability reduction, primary screen, STK33 inhibitor project, CellTiter-Glo luminescence; NOMO-1 AML viability, 72 h; inhibition, % (concentration not given with the values); 37,000 tested, 7.5% active; AID 2330, 2010; in the data active = inhibition above about 80%; inconclusive = no clear call, values can overlap the other calls
Hedgehog inh: Hedgehog pathway signaling inhibitors, primary screen, luminescence, Shh-LIGHT2 cells, Gli-luciferase; inhibition, % (test concentration not listed); Shh-LIGHT2 Gli-luciferase reporter, 30 h; 22,000 tested, 2.1% active;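 active = mean inhibition across valid replicates above about 65%, limit read from the data; inconclusive = mean under the limit, yet half or more replicates past it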;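 also: pathway switched on by Shh-conditioned medium diluted 1 in 25 in low serum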
MITF inh: inhibitors of MITF, primary screen, MITF inhibitor project, cell-based, luminescence. inhibition, % (test concentration not listed). AID 2240, 2010. TRPM1 promoter luciferase, 24 h. 37,000 tested, 0.28% active; in the data active = inhibition above about 85%; inconclusive = no clear call, values can overlap the other calls; inactive = below about 68%;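 also: human melanocyte line stably carrying TRPM1 promoter luciferase reporter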
* marks the source's active call; other numbers are inactive results; ? = inconclusive; . = no result shown.

SMILES	NOMO-1 viab	Hedgehog inh	MITF inh
C[C@@H]1CN([C@@H](C)CO)C(=O)Cc2cc(NC(=O)Cn3cnnn3)ccc2O[C@@H]1CN(C)S(=O)(=O)c1ccccc1	4	-30	6
C[C@H]1CN([C@@H](C)CO)C(=O)c2cc(NC(=O)Nc3ccc(F)cc3)ccc2O[C@H]1CN(C)Cc1ccc(C(F)(F)F)cc1	52	14	30
COc1ccc(S(=O)(=O)Nc2ccc3c(c2)CC(=O)N([C@@H](C)CO)C[C@H](C)[C@@H](CN(C)S(=O)(=O)c2ccccc2)O3)cc1	-9	-10	-14
C[C@@H]1CN([C@@H](C)CO)C(=O)c2cc(NC(=O)Nc3cccc4ccccc34)ccc2O[C@H]1CN(C)Cc1ccc(C(F)(F)F)cc1	87*	-23	8
COc1ccc(NC(=O)Nc2ccc3c(c2)C(=O)N([C@H](C)CO)C[C@H](C)[C@H](CN(C)Cc2ccc4c(c2)OCO4)OCCCC[C@@H](C)O3)cc1	57	72*	17
C[C@@H]1CN([C@@H](C)CO)C(=O)c2cc(NC(=O)Nc3cccc4ccccc34)ccc2O[C@@H]1CN(C)Cc1ccc2c(c1)OCO2	43	29	2
COc1ccc(C(=O)Nc2ccc(C(O)(C(F)(F)F)C(F)(F)F)cc2)cc1	110*	?	7
CCc1ccc(/C(C#N)=C/C=C/c2ccccc2)cc1	115*	-148	-7
C1=Cc2nonc2C2C=C(c3ccccc3)N=C12 (centres undefined)	92*	14	26
S=C(NCc1ccccc1Cl)NC12CC3CC(CC(C3)C1)C2	115*	?	47
CC(C)c1cc(I)ccc1NC(=O)CSc1nc2ccccc2c(=O)[nH]1	13	.	25
C[C@@H]1CN([C@H](C)CO)C(=O)c2cccc(N(C)C)c2O[C@H]1CN(C)Cc1ccc(C(F)(F)F)cc1	81*	19	13
Cc1noc(C)c1S(=O)(=O)N(C)C[C@@H]1OCCCC[C@@H](C)Oc2ccc(NC(=O)C3CCCCC3)cc2C(=O)N([C@H](C)CO)C[C@@H]1C	21	26	8
C[C@@H]1CN([C@@H](C)CO)C(=O)c2cc(NC(=O)Nc3ccc(C(F)(F)F)cc3)ccc2O[C@H]1CN(C)Cc1ccc(-c2ccccc2)cc1	118*	-4	-11
O=C(CSc1nc(-c2ccccc2)cc(-c2ccccc2)n1)Nc1cccc([N+](=O)[O-])c1	63	.	5
COC(=O)c1ccccc1NC(=O)c1ccc(NC(=O)CSc2ccc(Cl)cc2)cc1	-2	.	-1
Cc1noc(C)c1S(=O)(=O)Nc1ccc2c(c1)C(=O)N([C@@H](C)CO)C[C@@H](C)[C@H](CN(C)C(=O)Nc1ccc(C(F)(F)F)cc1)O2	10	-24	-3
COc1c2c(cc3oc(CO[C@@H]4O[C@H](CO)[C@@H](O)[C@H](O)[C@H]4O)cc(=O)c13)OC(C(C)(C)O)C2 (some centres undefined)	2	-4	-10
C[C@@H]1CN([C@H](C)CO)C(=O)Cc2cc(NS(=O)(=O)c3ccc(F)cc3)ccc2O[C@@H]1CN(C)Cc1ccc(Oc2ccccc2)cc1	115*	23	10
CSC1=N/C(=C\c2ccc(Cl)cc2)C(=O)N1CCc1c[nH]c2ccccc12	85*	32	2
COc1c(OC)c(O)c2c(=O)cc(-c3ccc(O)cc3)oc2c1OC	115*	-29	-40
Cc1noc(C)c1S(=O)(=O)N(C)C[C@@H]1Oc2ccc(NC(=O)NC3CCCCC3)cc2CC(=O)N([C@H](C)CO)C[C@@H]1C	1	.	-25
COc1ccc(NC(=O)Nc2ccc3c(c2)C(=O)N([C@H](C)CO)C[C@@H](C)[C@@H](CN(C)Cc2ccncc2)O3)cc1	7	0	-11
C[C@@H]1CCCCO[C@@H](CN(C)Cc2ccc(C(=O)Nc3ccccc3N)cc2)[C@@H](C)CN([C@H](C)CO)C(=O)c2cc(NC(=O)Nc3ccccc3)ccc2O1	?	.	-7
COc1ccccc1/C=C(\C#N)c1ccc(C)cc1	17	-79	-1
SMILES	NOMO-1 viab	Hedgehog inh	MITF inh
O=C(COc1ccc2ccccc2c1)Oc1ccc(C(=O)c2ccccc2)cc1	-11	.	-9
C[C@H]1CN([C@@H](C)CO)C(=O)c2cccc(NC(=O)C3CCCCC3)c2O[C@@H]1CN(C)Cc1ccc(Cl)c(Cl)c1	91*	38	9
COc1ccccc1CCNC(=O)c1cc(-c2ccccn2)nc2ccc(Br)cc12	25	.	20
C[C@H]1CN([C@@H](C)CO)C(=O)c2cccc(NC(=O)c3ccc(-c4nccs4)cc3)c2O[C@@H]1CN(C)Cc1ccc(C(=O)O)cc1	8	9	-2
CCOC(=O)c1c(NC(=O)CSc2nc3ccccc3c(=O)[nH]2)sc2c1CCCC2	107*	.	10
C[C@H]1CN([C@@H](C)CO)C(=O)Cc2cc(NC(=O)Nc3ccccc3)ccc2O[C@H]1CN(C)Cc1ccc(Cl)c(Cl)c1	104*	-21	-3
C[C@@H]1CN([C@H](C)CO)C(=O)c2cccc(NC(=O)C3CC3)c2O[C@H]1CN(C)Cc1ccc(Cl)c(Cl)c1	?	25	34
C[C@@H]1CCCCO[C@@H](CN(C)S(=O)(=O)c2cn(C)cn2)[C@@H](C)CN([C@H](C)CO)C(=O)c2cc(NC(=O)CCCN(C)C)ccc2O1	15	.	-8
C[C@H](O)C1=CC2(CC[C@@H]3C(C(=O)O)=CO[C@@H](O[C@@H]4O[C@H](CO)[C@@H](O)[C@H](O)[C@H]4O)[C@@H]32)OC1=O (some centres undefined)	.	13	.
COC(=O)c1ccccc1NC(=O)C(C)Oc1ccc2c(C)cc(=O)oc2c1 (centres undefined)	89*	.	14
CC(=O)Nc1cc2ccccc2oc1=O	41	-35	-10
C[C@@H]1CN([C@H](C)CO)C(=O)c2cc(NC(=O)Nc3ccc(C(F)(F)F)cc3)ccc2O[C@@H]1CN(C)Cc1ccc2c(c1)OCO2	49	.	-10
C[C@H]1CN([C@@H](C)CO)C(=O)c2cccc(NC(=O)NC3CCCCC3)c2O[C@@H]1CN(C)C(=O)Nc1ccc(C(F)(F)F)cc1	100*	30	15
COc1ccc(S(=O)(=O)N(C)C[C@@H]2Oc3c(NC(=O)Nc4c(C)noc4C)cccc3C(=O)N([C@H](C)CO)C[C@H]2C)cc1	-16	-22	-1
N#Cc1c(NC(=O)CSc2nc(-c3ccccc3)cc(C(F)(F)F)n2)sc2c1CCCCC2	5	.	0
COc1cc(S(=O)(=O)NCc2cccnc2)ccc1Br	-3	.	-8
CS(=O)(=O)N(CC(=O)Nc1ccc(C(F)(F)F)cc1)c1cccc([N+](=O)[O-])c1	121*	.	11
COc1ccccc1NC(=O)CN(c1cc(Cl)c(Cl)cc1Cl)S(C)(=O)=O	1	.	8
CC(C)NC(=O)Nc1cccc2c1O[C@H](CN(C)Cc1ccc(Cl)c(Cl)c1)[C@H](C)CN([C@@H](C)CO)C2=O	12	-3	-10
C[C@@H]1CCCCO[C@H](CN(C)Cc2ccc(Cl)c(Cl)c2)[C@@H](C)CN([C@H](C)CO)C(=O)c2cc(NS(=O)(=O)c3ccc(F)cc3)ccc2O1	61	-5	16

Compound activity (PubChem BioAssay)
